# Measurements taken from paper PMC4336329 (PLoS ONE, 2015).
# The whole screen tested about 310,000 compounds, of which about 2,200 (0.71%) showed an effect of 50% or more. The effect is printed as a negative number. The sample as a whole holds a higher share of strong results than the screen did.
# Molecular target: human ether-à-go-go-related gene (hERG) potassium channel (human, UniProt Q12809)
# Test: primary screen, population patch clamp on CHO cells stably expressing hERG; higher = less effect of the substance
# Chain of human ether-à-go-go-related gene (hERG) potassium channel (Q12809 whole entry, looked up): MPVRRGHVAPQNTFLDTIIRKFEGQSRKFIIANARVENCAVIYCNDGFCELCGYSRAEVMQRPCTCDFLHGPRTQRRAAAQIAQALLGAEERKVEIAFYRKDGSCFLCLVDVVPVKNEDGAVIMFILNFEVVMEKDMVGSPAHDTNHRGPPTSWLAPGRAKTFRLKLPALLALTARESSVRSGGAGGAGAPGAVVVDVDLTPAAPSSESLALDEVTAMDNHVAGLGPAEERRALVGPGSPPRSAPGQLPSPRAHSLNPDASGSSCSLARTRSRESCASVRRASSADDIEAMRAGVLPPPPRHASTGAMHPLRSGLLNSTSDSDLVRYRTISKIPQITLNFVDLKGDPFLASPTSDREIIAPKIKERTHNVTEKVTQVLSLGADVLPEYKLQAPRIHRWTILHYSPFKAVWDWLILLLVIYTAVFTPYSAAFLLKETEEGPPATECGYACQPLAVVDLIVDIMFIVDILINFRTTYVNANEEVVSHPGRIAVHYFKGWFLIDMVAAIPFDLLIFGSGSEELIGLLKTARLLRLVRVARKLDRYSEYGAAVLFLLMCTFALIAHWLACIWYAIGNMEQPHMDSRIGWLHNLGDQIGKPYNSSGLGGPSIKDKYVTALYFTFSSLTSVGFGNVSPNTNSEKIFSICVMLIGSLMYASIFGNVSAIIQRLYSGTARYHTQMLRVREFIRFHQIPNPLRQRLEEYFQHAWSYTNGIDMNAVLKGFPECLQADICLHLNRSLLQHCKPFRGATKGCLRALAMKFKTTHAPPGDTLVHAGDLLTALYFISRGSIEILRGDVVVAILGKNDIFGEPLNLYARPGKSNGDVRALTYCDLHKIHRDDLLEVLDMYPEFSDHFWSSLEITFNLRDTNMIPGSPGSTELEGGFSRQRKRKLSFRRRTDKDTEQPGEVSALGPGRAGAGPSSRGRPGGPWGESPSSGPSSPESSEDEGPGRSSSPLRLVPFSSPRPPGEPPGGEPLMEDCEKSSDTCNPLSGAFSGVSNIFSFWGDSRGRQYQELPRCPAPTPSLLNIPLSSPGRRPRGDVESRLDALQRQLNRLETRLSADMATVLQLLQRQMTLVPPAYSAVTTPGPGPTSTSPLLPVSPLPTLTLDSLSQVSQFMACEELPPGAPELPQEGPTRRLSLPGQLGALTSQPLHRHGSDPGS
row,Compound,"hERG current change (%, negative = inhibition) at 1uM"
1,COCCCNC(=O)c1cc2c(=O)n3cc(C)ccc3nc2nc1NCC1CCCO1 (centres unmarked),-26.6%
2,Cc1ccc(N(C(=O)c2ccccn2)C2(C(=O)NC3CCCC3)CCCCC2)cc1,16.9%
3,Cc1ccc(S(=O)(=O)Nc2nc(C)c(C(=O)N/N=C/c3ccccc3)s2)cc1,11%
4,CCOC(=O)C1(CCOc2ccccc2)CCN(Cc2ccc(-n3cccn3)cc2)CC1,-37.8%
5,Cc1cc(SCC(=O)N/N=C/c2ccc(O)cc2O)c(C)cc1Br,8.67%
6,Brc1ccc(CN2CCN(Cc3c[nH]c4ccccc34)CC2)cc1.O=C(O)C(=O)O,-22%
7,COC(=O)c1ccc(S(=O)(=O)NCCSc2nnc3c4ccccc4n(C)c3n2)cc1,1.09%
8,CS(=O)(=O)N1CCN(c2ccnc3cc(Cl)ccc23)CC1,-81.3%
9,CCN(CC1CCCO1)C(=O)c1cc(COc2ccc(F)cc2F)on1 (centres unmarked),2.73%
10,CN1CCN(c2nc(-c3ccc(Cl)c(Cl)c3)nc3ccccc23)CC1,9.87%
11,O=C(COC(=O)Cc1ccc(Br)cc1)NC1CCCCCC1,11.4%
12,CC(=O)c1ccccc1OCC(O)CN1CCN(CCN2C(=O)c3cccc4cccc(c34)C2=O)CC1 (centres unmarked),-73.5%
13,CCOC(=O)N1CCN(C(=O)Nc2ccc3nc(C)c(C)nc3c2)CC1,4.44%
14,CCn1c(SCC(=O)Nc2nc(C)c(C)s2)nnc1-c1ccco1,-11.2%
15,COc1ccc(OCC(O)CN2CCc3ccccc3C2)cc1.Cl (centres unmarked),-2.53%
16,Cl.c1ccc(N2CCN(c3nc(NCc4ccco4)c4ccccc4n3)CC2)cc1,-9.89%
17,CCOC(=O)C1(CCOc2ccccc2)CCN(Cc2ccccc2OC)CC1,-37.2%
18,COc1ccc2c(c1)Sc1ccccc1N2CCN(C)C.O=C(O)C(=O)O,2.44%
19,O=[N+]([O-])c1cccc(N(CC(O)CN2CCCC2)S(=O)(=O)c2ccccc2)c1 (centres unmarked),-25.9%
20,O=C1N/C(=N/N=C/c2ccc(O)cc2)SC1Cc1ccccc1 (centres unmarked),-0.776%
21,CCOC(=O)N1CCN(CC(=O)Nc2ccc(C)cc2)CC1,6.17%
22,CN1CCN(c2ccccc2NC(=O)c2cccc([N+](=O)[O-])c2)CC1,-67.1%
23,CCCC(C(=O)NC(C)(C)CC)N(CC1CCCO1)C(=O)CNS(=O)(=O)c1ccc(F)cc1 (centres unmarked),-12.1%

row,Compound,"hERG current change (%, negative = inhibition) at 1uM"
1,COCCNC(=S)Nc1ccc2nc(N3CCN(C)CC3)cc(C)c2c1,9.02%
2,Cc1sc2nc(CN3CCOCC3)nc(NS(=O)(=O)c3ccc4c(c3)OCCO4)c2c1C,13.1%
3,Cc1ccn2c(=O)nc(SCC(=O)NC3CCCCC3)nc2c1,2.62%
4,COCCNC(=O)c1c[nH]n2c(=O)cc(C3CCN(C(=O)OC(C)(C)C)CC3)nc12,9.37%
5,CCn1cc(/C=C/C(=O)Nc2c(C)nn(Cc3ccccc3)c2C)cn1,6.45%
6,CCOC(=O)C1(CCOc2ccccc2)CCN(Cc2cccn2-c2cccnc2)CC1,9.53%
7,CCCCCCCCCCOC(=O)Cn1c(COc2ccccc2OC)[n+](C)c2ccccc21.[Cl-],-33.2%
8,CCOc1ccc(C(=O)N2CCC(C(=O)c3ccc4c(c3)OCCO4)CC2)cc1,-61.5%
9,CCCN(CCC)CCNC(=O)C1CC(=O)N(c2ccc(OC)cc2)C1c1ccc(OC)cc1 (centres unmarked),-18.1%
10,O=C(CCN1CCOCC1)NCC(=O)Nc1ccc(Br)cc1C(=O)c1ccccc1,-17.6%
11,CCn1cc(C(=O)NCCCN2CCC(C)CC2)c(=O)c2cc(S(=O)(=O)N(C)C3CCCCC3)ccc21,-74%
12,O=C(CN1C(=O)/C(=C/c2ccccc2)SC1=S)Nc1cccnc1,9.4%
13,CCOC(=O)c1[nH]c2ccc(F)cc2c1NC(=O)CN1CCc2cc(OC)c(OC)cc2C1,11.2%
14,COc1ccc(CN(C)CC(O)COC(c2ccccc2)c2ccccc2)c(OC)c1OC (centres unmarked),-43.6%
15,COc1ccc(Cl)cc1N/C(N)=N/c1nc(C)cc(=O)[nH]1,12.3%
16,COc1ccc2oc(=O)cc(CN3CCN(Cc4ccc(OC)c(OC)c4OC)CC3)c2c1,-2.05%
17,CCC(C)N(C(=O)COC(=O)c1ccccc1SCC(=O)N1CCCC1)C1CCS(=O)(=O)C1 (centres unmarked),11.9%
18,COc1ccccc1/C=C/CN1CCCC(CO)(CCc2ccccc2)C1 (centres unmarked),-31.4%
19,O=C(CNC(=S)N(CCCN1CCOCC1)Cc1cccs1)NCCCN1CCOCC1,16.3%
20,CSc1cccc(CN2CCCC(CNC(=O)c3ccc(F)cc3)C2)c1 (centres unmarked),-19.1%
21,COC(=O)c1ccc(C(=O)NC2CCCc3c2cnn3-c2ccc(C)c(C)c2)cc1 (centres unmarked),12.4%
22,COc1ccccc1N1CCN(C(=O)Nc2ccc([N+](=O)[O-])cc2)CC1,-10.6%
23,COc1ccc(C[C@@H]2CN3C(=NC[C@@H]3C)N2CCNC(=O)c2ccc(C)c(Br)c2)cc1,-64.9%

row,Compound,"hERG current change (%, negative = inhibition) at 1uM"
1,CCN(CC(=O)Nc1ccc(NC(C)=O)cc1)C(=O)CSc1nnc(-c2ccco2)n1CC,16.2%
2,CCOc1ccc(NC(=O)CN2CCN(CC(=O)Nc3ccc(F)cc3)CC2)cc1,-87.3%
3,O=C(/C=C/c1ccccc1Cl)c1cccnc1,6.53%
4,O=c1cc(NCc2ccco2)c2ccccc2o1,11.6%
5,CN1/C(=C/C=N/n2cnnc2)C(C)(C)c2ccccc21,7.04%
6,Brc1cccc(CNc2nc3ccccc3n2CCN2CCOCC2)c1,-56.7%
7,CCOCCCn1c(SC(C(=O)Nc2cc(C)ccc2C)c2ccccc2)nnc1-c1ccc(Cl)cc1 (centres unmarked),13.5%
8,CCOc1ccc(C(C)=O)cc1CN1C(=O)NC2(CCCCCCC2)C1=O,-51.8%
9,COc1cc(OC)cc(C(=O)NCC(=O)Nc2ccc(C)c(Cl)c2)c1,12.6%
10,COCCn1ccc2c(OCC(=O)NCCc3ccccc3)cccc2c1=O,0.744%
11,O=C(CCN1CCN(c2ccccc2)CC1)Nc1ccccc1F,14.5%
12,CC1CCCC(N2CCN(C(=O)c3ccc([N+](=O)[O-])cc3)CC2)C1.O=C(O)C(=O)O (centres unmarked),-67.3%
13,Cl.c1ccc(CN2CCN(CCN3CCn4c3nc3ccccc34)CC2)cc1,-62.3%
14,CCOc1cccc(CN2CCN(CCCc3ccccc3)C(CCO)C2)c1O (centres unmarked),-54.7%
15,O=C(c1cccs1)N1CCCC(N2CCN(c3ccc(F)cc3)CC2)C1 (centres unmarked),-52.1%
16,N#Cc1ccc(OCC(O)CN2CCN(c3ncc(C(F)(F)F)cc3Cl)CC2)cc1 (centres unmarked),-81.4%
17,Cc1cc(C)nc(/N=C(\N)Nc2ccc(C(C)C)cc2)n1,-3.29%
18,COc1ccccc1Oc1ccc2c(c1)C(=O)N(c1ccc(Br)c3cccnc13)C2=O,1.75%
19,Cc1cc2oc(=O)cc(CN3CCN(C/C=C/c4ccccc4)CC3)c2cc1O,-67.8%
20,CCOC(=O)C1(CCOc2ccccc2)CCN(Cc2ccc(NC(C)=O)cc2)CC1,-38.6%
21,COc1ccc(CC(=O)N2CCN(S(=O)(=O)c3cc(Cl)ccc3Cl)CC2)cc1,14%
22,Cc1ccccc1OCC(=O)Nc1ccccc1N1CCC(C)CC1,18.9%
23,c1ccc(CNCc2ccc3c(c2)OCO3)nc1,11%

row,Compound,"hERG current change (%, negative = inhibition) at 1uM"
1,O=C1N(Cc2cccc(Cl)c2)C[C@@H]2C[C@@H](c3ccccn3)N3CCC[C@@]123,7.23%
2,CC(=O)c1ccc(NS(=O)(=O)c2ccc3c(c2)N(C)CCO3)cc1,1.5%
3,CCOC(=O)N1CCN(Cc2nc(N)nc(Nc3ccc(OC)cc3)n2)CC1,-9.74%
4,O=[N+]([O-])c1cc2c(cc1CN1CCN(c3ccc(F)cc3)CC1)OCO2,7.89%
5,O=C(c1csc2c1CCCC2)N1CCN(c2ccc(F)cc2)CC1,2.84%
6,O=C(C[n+]1cc(-c2ccc(Cl)cc2)n2c1CCCCC2)c1ccccc1.[Br-],-2.53%
7,Cc1ccc(S(=O)(=O)Nc2ccc3c(c2)nc(CCN2CCCC2)n3C)cc1,-13.7%
8,CCN1CCc2nc3ccccc3c(C(=O)Nc3ccc(C#N)cc3)c2C1,-65.8%
9,COCCCNC(=O)c1ccc2c(c1)OCO2,-2.46%
10,CCCCN(C)C1=Nc2cccc3cccc1c23,-54.9%
11,O=C(CN1CCN(C(C(=O)Nc2ccc(Cl)cc2C(F)(F)F)c2ccccc2)CC1)NC1CC1 (centres unmarked),-50.1%
12,CNC(=S)NC1CC2CCCC(C1)N2Cc1ccc(C)cc1 (centres unmarked),-4.5%
13,CCCCN(C)Cc1c(C)[nH]c2ccccc2c1=O,-8.8%
14,COc1ccc(/C=C(\NC(=O)c2ccc(C)cc2)C(=O)NCCCn2ccnc2)cc1OC,12.1%
15,COc1ccc(CN2CCC(C(=O)c3cccc(Cl)c3)CC2)cc1,-66.8%
16,CC1=NN(c2ccc(C(=O)O)cc2)C(=O)/C1=C/c1ccc(-c2ccccc2F)o1,15.2%
17,O=C(c1ccc(-n2cccc2)cc1)N1CCOCC1,7.49%
18,CCOC(=O)c1cc2c(=O)n3ccccc3nc2n(CCCOC)c1=NC(=O)c1ccncc1,-40%
19,COc1cc(C(CCN2CCCC2)c2c(OC)cc(OC)c3c(-c4ccccc4)cc(=O)oc23)cc(OC)c1OC (centres unmarked),-10.9%
20,O=C(c1ccc(O)cc1)c1ccc(Cl)cc1,-3.35%
21,O=C1c2ccccc2C(=O)N1CSc1ncccn1,1.65%
22,O=C1CN(S(=O)(=O)c2cccc(C(=O)O)c2)c2ccccc2N1,11.3%
23,CC1CC(C)CN(CCCCOc2ccc([N+](=O)[O-])cc2)C1.O=C(O)C(=O)O (centres unmarked),-80.3%
